# Data as given in PubChem BioAssay (EPA / NIEHS).
# Active and inactive are the calls of the source. How the source made its calls: active means hit-call score of the fitted dose curve at least 0.9, where 1 is the maximum; inactive means score below 0.9.
# Test: ATG_E_Box_CIS: Attagene CIS-FACTORIAL HepG2 Assay for human Enhancer Box (E-box) (AID 2282936)
# Settings: HepG2 E-box cis-reporter transcription, actives raise or lower the signal
# Procedure: ATG_CIS is a cell-based, multiplexed-readout assay that uses HepG2, a human liver cell line, with measurements taken at 24 hours after chemical dosing in a 24-well plate.ATG_E_Box_CIS is one of 52 assay component(s) measured or calculated from the ATG_CIS assay. It is designed to make measurements of mRNA induction, a form of inducible reporter, as detected with fluorescence intensity signals by Reverse transcription polymerase chain reaction (RT-PCR) and Capillary electrophoresis technology.Data from the assay component ATG_E_Box_CIS was analyzed into 1 assay endpoint. This assay endpoint, ATG_E_Box_CIS, was analyzed with bidirectional fitting relative to DMSO as the negative control and baseline of activity. Using a type of inducible reporter, measures of mRNA for gain or loss-of-signal activity can be used to understand the reporter gene at the transcription factor-level as they relate to the gene USF1. Furthermore, this assay endpoint can be referred to as a primary readout, because this assay has produced multiple assay endpoints where this one serves a reporter gene function. To generalize the intended target to other relatable targets, this assay endpoint is annotated to the dna binding intended target family, where the subfamily is basic helix-loop-helix protein.
# Human liver HepG2 cells are transiently transfected with multiple reporter transcription units (MRTUs) in 6-well plates using FuGene 6 reagent (Roche; 3 ml FuGene/1 mg DNA). The MRTU constructs are regulated by a cis-regulating element (promoter). […] A major difference between the CIS and TRANS system is that in CIS activities of endogenous TFs are measured, whereas the TRANS assay evaluates changes in activities of exogenous, chimeric NR-Gal4 proteins. […] At the end of 24 hour incubation, total RNA was isolated using TriZol reagent (Invitrogen). The isolated RNA is then reverse-transcribed using oligo(dT) primer and Mo-MLV reverse transcriptase (Invitrogen) with DNAse I (Ambion) treatment for 30 min. The one-tenth of the produced cDNA was amplified by PCR using Taq DNA polymerase (Invitrogen) and two reporter sequence-specific primers. The PCR products were fluorescently labeled by primer extension with 6-arboxyfluorescein (6-FAM) 5'-labeled reporter sequence-specific primer (2 min at 95 C, 20 s at 68 C and 10 min at 72 C) and these products were digested with 5U of HpaI (New England Biolabs) for 2h at 37 C. The fragments were purified using Qiaquick PCR columns (Qiagen), analyzed on an ABI 3130xL genetic analyzer (Applied Biosystems) with peak positions identified by using a set of X-rhodamine (ROX)-labeled MapMarker1000 molecular weight standards (BioVentures). The raw capillary electrophoresis data was processed using Attagraph software (Attagene).
SMILES,outcome,AC50
CC(C)c1ccc(C=O)cc1,inactive,–
O=C1Nc2ccccc2C1(c1ccc(O)cc1)c1ccc(O)cc1,–,71.9 µM (active)
S=C(NC1CCCCC1)NC1CCCCC1,inactive,–
CC(C)CC(O)Cc1ccccc1 (stereo not given),inactive,–
CC1OC1C1CCC2(C)OC2C1 (stereo not given),inactive,–
CCN(CC)c1ccc(C(=O)c2ccccc2C(=O)O)c(O)c1,inactive,–
O=C1CCCN1CCO,inactive,–
CCOC(=O)Cc1cccc2ccccc12,inactive,–
Cn1c(=O)[nH]c2ncn(C)c2c1=O,inactive,–
CCOCC(=O)O,inactive,–
C=CC(C)(C)C,inactive,–
O=C1CCCC(=O)O1,inactive,–
C[Si](C)(CCCN)O[Si](C)(C)CCCN,inactive,–
C[Si](C)(C)O[Si](O)(O)O,inactive,–
CC(=O)[C@H]1[C@H](C#N)C[C@H]2[C@@H]3CC=C4C[C@@H](O)CC[C@]4(C)[C@H]3CC[C@@]21C,inactive,–
O=S1(=O)OC(c2ccc(O)cc2)(c2ccc(O)cc2)c2ccccc21,inactive,–
C1=CCCC1,inactive,–
Cc1oncc1C(=O)Nc1ccc(C(F)(F)F)cc1,inactive,–
CCOC(=O)CC,inactive,–
COC(=O)c1sccc1S(N)(=O)=O,inactive,–

SMILES,outcome,AC50
CCN(CCC#N)c1ccc(N=Nc2c(Cl)cc([N+](=O)[O-])cc2Cl)cc1,inactive,–
COCCOCCOCCOCCOC,inactive,–
CC1(C)O[C@@H]2C[C@H]3[C@@H]4C[C@H](F)C5=CC(=O)C=C[C@]5(C)[C@@]4(F)[C@@H](O)C[C@]3(C)[C@]2(C(=O)CO)O1,inactive,–
C/C=C\C/C=C/CCCCCCCCOC(C)=O,inactive,–
COc1ccc(C(Cl)=C(c2ccc(OC)cc2)c2ccc(OC)cc2)cc1,–,21.8 µM (active)
CCCCCCC(O)CO (stereo not given),inactive,–
CCCCCC/C=C/C=O,inactive,–
O=P(O)(O)Oc1ccccc1,inactive,–
O=S(=O)(O)c1ccc2cc(O)c(S(=O)(=O)O)cc2c1,inactive,–
CC(C)c1ccc2cc(C(C)C)ccc2c1,inactive,–
c1ccc2c(c1)ccc1cc3c(ccc4ccccc43)cc12,inactive,–
O=C(O)CCCC[C@@H]1SC[C@@H]2NC(=O)N[C@@H]21,inactive,–
O=Cc1ccc(CO)o1,inactive,–
O=C(C=Cc1ccccc1)OCc1ccccc1,inactive,–
C=CC(=O)NC(C)(C)CS(=O)(=O)O,inactive,–
COC=O,inactive,–
COc1c2ccoc2cc2oc(=O)ccc12,inactive,–
CC(C)=CC1CC(C)CCO1 (stereo not given),inactive,–
C=C[C@](C)(O)CC[C@@H]1[C@@]2(C)CCCC(C)(C)[C@@H]2CC[C@@]1(C)O,inactive,–
CC=CC(F)(F)C(F)(F)C(F)(F)F,inactive,–
